Compounds with a hit are over-represented: about 3.9% of the library has one in this group of screens.
TWEAK-Fn14 inh: inhibitors of TWEAK-Fn14 signaling, primary screen, luciferase reporter cells, uHTS; inhibition, % at 10 µM; actives 2% (n = 360,000); AID 1159606, 2016; TWEAK-stimulated Fn14 reporter cells, luciferase luminescence, 8 h; in the data active means inhibition above about 50%
TROY NFkB inh: inhibitors of TROY-driven NF-kB signaling, primary screen, Q293 LMP1-TROYcd cells, NF-kB luciferase, uHTS | Q293 LMP1-TROYcd NF-kB luciferase reporter, 4 h | inhibition, % at 10 µM | actives 0.98% (n = 360,000) | AID 1347056, 2019;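 active means compounds whose plate-normalised and pattern-corrected inhibition of the luciferase reporter signal at the single screening dose is 50% or more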
Peg3 promoter: Peg3 promoter-driven luciferase inhibitors, primary screen, cell-based, HeLa, luciferase luminescence | HeLa PEG-Prom luciferase reporter, overnight | inhibition, % at 20 µM | actives 1.7% (n = 360,000);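 active means inhibition of at least 50% at 20 µM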
KKLEB cytotox: cytotoxicity in KKLEB CF airway cells, primary screen, cytotoxicity control for CF NF-kB inhibitor project, cell-based, uHTS, fluorescence assay plates | KKLEB CF airway cells viability, ATPlite luminescence, overnight; active compounds read low; cells stimulated with P. aeruginosa culture filtrate | activity change (cytotoxicity), % at 5 µM | actives 0.36% (n = 360,000) | AID 602141, 2011;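 active means corrected activity change at or below -50% at 5 µM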
CF NFkB block: inhibitors of PAF-induced NF-kB signaling, primary screen, cell-based, GFP fluorescence, uHTS | KKLEB NF-kB-GFP reporter, GFP fluorescence overnight | inhibition, % at 5 µM | actives 0.86% (n = 360,000) | AID 588850, 2011;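 active means at least 50% inhibition at 5 µM, scaled per plate between neutral and stimulator controls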;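 further: PAF is a Pseudomonas aeruginosa culture filtrate used as stimulus; plate controls were PAF-stimulated DMSO wells for no effect and unstimulated DMSO wells for full effect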
HIF-2a inh: HIF-2a reporter inhibitors, primary screen, luminescence, 786-0 RCC cells; actives 0.72% (n = 360,000); 786-0 RCC cells HIF-2a reporter, luciferase luminescence, overnight; inhibition, % at 18.8 µM;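 active means inhibition of the luminescence signal of 40% or more relative to plate controls, in a single-dose primary screen at 18.75 µM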
Numbers without * were called inactive; . = no result given.

SMILES	TWEAK-Fn14 inh	TROY NFkB inh	Peg3 promoter	KKLEB cytotox	CF NFkB block	HIF-2a inh
O=C(O)c1cc(NC(=O)c2ccc(Cl)c([N+](=O)[O-])c2)cc(C(=O)O)c1	-12	5	11	13	-7	13
Cc1ccc(C)n1-n1c(C)nc2sc(-c3ccccc3)cc2c1=O	69*	5	-100	-10	6	-125
O=c1c2ccccc2nc2c3ccccc3cnn12	-38	-100	-170	-12	-143	-283
COC(=O)c1ccc(N(C(=O)CNC(=O)c2ccco2)C(C(=O)NCC2CCCO2)c2ccc(OC)c(OC)c2)cc1 (configuration not stated)	-8	3	1	6	4	7
CCCCCc1c(-c2ccccc2OC)ncn1CCc1ccccc1OC	52*	56*	.	.	.	-46
Cc1ccc(Sc2cc(NCCCO)c([N+](=O)[O-])c3nonc23)cc1	55*	21	21	-8	-2	-20
CC(NC(=O)Nc1ccc(Cl)cc1)c1ccccc1 (configuration not stated)	7	-34	-20	0	-7	-17
CCOC(=O)c1cnn(-c2cc(C)cc(C)c2)c1N	-23	-37	-12	24	-13	-45
NS(=O)(=O)c1c(Sc2ccccc2C(=O)O)ccc2ccccc12	54*	-9	-159	7	-8	-78
O=C(CN1CCN(C(=O)CNC(=O)c2ccc(-c3ccccc3)cc2)CC1)Nc1ccccc1Cl	28	29	33	10	-7	-8
NC1=NC(=O)/C(=C\c2cccnc2)S1	41	28	-8	2	52*	8
O=C(c1ccco1)N1CCN(c2nc3ccccc3c(=O)n2-c2ccccc2)CC1	-22	61*	18	-8	10	11
Fc1ccccc1C1CC(c2ccco2)=Nc2ccccc2S1 (configuration not stated)	53*	43	-169	3	4	-193
Fc1ccc(-c2nc3c4ccccc4ccn3c2Cc2ccsc2)cc1	18	-16	-96	3	-9	-148
O=C(NNC(=S)NC1CCCCC1)c1sc2ccccc2c1Cl	10	76*	-140	-2	28	-101
O=C(CNc1ccc(F)cc1)N/N=C/c1c(O)ccc2ccccc12	18	24	51*	2	15	-9
Cc1cccc(NC(=O)Cn2c(=O)oc3ccccc32)c1	-10	-35	11	6	-8	-4
Cc1cc(C)n2nc(C(=O)OCC(=O)Nc3cc(Cl)ccc3C)nc2n1	-1	0	9	18	5	12
COc1ccccc1C(=O)NC(=S)N1CCCc2ccccc21	59*	49	-45	-1	-5	-88
Cc1nnc(NC(=O)c2sc3ccccc3c2Cl)s1	46	-21	-82	-19	-14	-90
C=CCNC(=O)CSc1nnc(-c2ccccc2Br)n1-c1cccc(C(F)(F)F)c1	-1	-7	52*	8	5	0
Cc1ccc(NC(=O)c2ccccc2NS(=O)(=O)c2ccc(F)cc2)cc1S(=O)(=O)N1CCCCC1	72*	60*	52*	-26	48	11
CC(=O)Nc1ccc(/C=C(\C#N)C(=O)NC2CCCCC2C)cc1 (configuration not stated)	7	-11	9	-20	-4	20
Cc1ccc(C(C)C)c(OCc2nn(CC(=O)c3ccc(OC(F)F)cc3)c3[n+]2CCCCC3)c1	35	48	105*	-24	35	4
Cc1cc(C(=O)COC(=O)C2=NNC(=O)CC2)c(C)n1-c1ccccc1	7	57*	-18	7	-10	10

Compound activity as filed in PubChem.
